{"source": "PubChem BioAssay AID504332", "about": "(National Center for Advancing Translational Sciences (NCATS), 2011)", "note": "The campaign covered roughly 350,000 compounds. About 31,000 (8.9%) were called active. About 15% were inconclusive and are not listed. Only a selection was taken, and actives are over-represented in it overall. Unmarked numbers belong to inactive results. Calls come from the whole dose curve; as a rule, active = well fitted inhibition curve with a large enough effect; inconclusive = small, poorly fitted or top-dose-only effect; inactive = no such curve, though single readings can be large or run the other way.", "data": [{"biological_target": "Histone-lysine N-methyltransferase EHMT2 (Homo sapiens) (UniProt Q96KQ7)", "sequence (Q96KQ7 913-1193 limits assumed)": "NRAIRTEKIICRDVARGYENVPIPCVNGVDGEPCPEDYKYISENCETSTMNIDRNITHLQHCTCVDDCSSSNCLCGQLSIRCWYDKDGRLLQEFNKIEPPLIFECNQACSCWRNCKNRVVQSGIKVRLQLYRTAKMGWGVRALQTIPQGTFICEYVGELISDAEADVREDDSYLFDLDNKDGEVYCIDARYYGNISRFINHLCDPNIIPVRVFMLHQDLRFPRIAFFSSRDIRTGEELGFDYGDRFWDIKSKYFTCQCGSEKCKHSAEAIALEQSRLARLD", "assay": "qHTS Assay for Inhibitors of Histone Lysine Methyltransferase G9a; note: nearly all actives have a fitted effect of over 75% in size; note: potency is the fitted concentration of half-maximal effect; for activity, negative = inhibition: % is set by controls: 0 for no effect and ±100 for the full control effect", "conditions": "G9a H3K9 monomethylation, AlphaScreen, 2 h; series mostly up to 59 µM; activity, negative = inhibition: at the top concentration", "description": "Methylated lysines, on the N-terminal tails of histone proteins serve as epigenetic markers to recruit factors that can then modify local chromatin structure to lead to functional consequences. G9a and other members of the SUV39 family of the SET domain-containing superfamily of histone lysine methyltransferases (HMT) have been identified to specifically methylate Lys9 of histone H3 (H3K9). G9a catalyzes the mono- and di-methylation of H3K9 in mammalian euchromatic regions, where the resulting H3K9me2 is indicative of transcriptional repression. […] The inhibition of G9a will result in transcriptional activation and work synergistically with DNA methyltransferase and histone deacetylase inhibitors, to kill cancer cells. This qHTS assay for identification of G9a inhibitors is a chemiluminescence based AlphaScreen (PerkinElmer). Methylation of biotinylated-histone peptide is measured through specific antibody-based detection, in conjunction with streptavidin-coated donor and anti-IgG antibody-coated acceptor beads. The method is particularly well suited for detection of inhibitors acting by the desired histone peptide competitive mechanism and is applicable to testing other HMTs. Although AlphaScreen has significant advantages with its utility in a variety of epigenetic target assays, the primary screening data provided in this deposition should be used with caution due to the prevalence of screening artifacts. An AlphaScreen counterscreen is highly recommended to be run against any putative actives to eliminate non specific artifacts. Alternatively, one can use other AlphaScreen assays in PubChem to filter out promiscuous hits. Quinn et al. A chemiluminescence-based method for identification of histone lysine methyltransferase inhibitors. Mol Biosyst 6(5): 782-8. 2010. PMID: 20567762 [2] Baell,Holloway. New substructure filters for removal of pan assay interference compounds (PAINS) from screening libraries and for their exclusion in bioassays. J Med Chem. 53(7):2719-40. 2010. PMID: 20131845 NIH Molecular Libraries Probe Production Network [MLPCN] NIH Chemical Genomics Center [NCGC] Structural Genomics Consortium (SGC) NIH Grant: 5U54 MH084681-02\nTo each well of a 1,536w plate, 2ul of HMT enzyme (final 20nM) were added, using a nanoliter dispenser. The G9a- and GLP-inhibitor BIX-01294 (CID: 25150857) are used as an intraplate control, with a 16-point titration in duplicate. A Kalypsys pin-tool transferred 23nl of library compound solution in DMSO to each well. Following a 15 min incubation of enzyme with compounds at room temperature, 1ul mixture of b-H3K9 peptide substrate (final 500nM) and SAM cofactor (final 20uM) were added. Reactions were allowed to proceed at room temperature for 2 hours. Methylated b-H3K9 peptide product was detected with 0.5 ug/mL rabbit polyclonal anti-monomethyl histone H3K9 antibody (Abcam Inc., Cambridge, MA) and 20 ug/mL each streptavidin-coated donor and anti-rabbit IgG acceptor AlphaScreen beads. Antibody and beads were added in a 1ul dispense, for a final volume of 4ul, and plates were incubated, protected from the light, for 10 min at room temperature. Microplates were then read on an EnVision multilabel plate reader using the 1,536 plate HTS AlphaScreen aperture (excitation time 80 ms, measurement time 240 ms).", "values": [{"compound": "CCCCN=C1C([N+](=O)[O-])=CC=C2C1=NC1(CCCCC1)N2O", "Potency": "11.2 µM (active)"}, {"compound": "S=c1[nH]nc(-c2ccncc2)n1/N=C/c1ccccc1Cl", "Potency": "1.41 µM (active)"}, {"compound": "CCOc1ccc(NC(=O)c2cc3c(=O)n(Cc4cccs4)ccc3nc2C)cc1", "activity, negative = inhibition": "-4.13%"}, {"compound": "Cc1c(C=O)c2ccccc2n1CCOc1ccccc1", "activity, negative = inhibition": "45.3% [at 102 µM]"}, {"compound": "O=C(NNC(=O)C1CCC1)c1ccccc1", "activity, negative = inhibition": "24.7% [at 12.7 µM]"}, {"compound": "Clc1nc(NC2CCCC2)nc(N2CCOCC2)n1", "activity, negative = inhibition": "-4.76% [at 102 µM]"}, {"compound": "CCOc1ccc(C(O)Cc2nc3ccccc3n2C)cc1", "note": "(centres undefined)", "activity, negative = inhibition": "-10.2%"}, {"compound": "Cc1ccc(OCCCC(=O)Nc2ccc3c(c2)OCCO3)cc1", "activity, negative = inhibition": "-14.7%"}, {"compound": "O=C(CNS(=O)(=O)c1ccc2c(c1)OCCCO2)N1CCN(c2ccc(F)cc2)CC1", "activity, negative = inhibition": "24.8% [at 12.7 µM]"}, {"compound": "CC(=O)Nc1ccc(Nc2cc(C)nc(Nc3ccc(NC(C)=O)cc3)n2)cc1", "activity, negative = inhibition": "-6.09% [at 2.33 µM]"}, {"compound": "CCCOc1ccc(/C(O)=C2/C(=O)C(=O)N(CCN(C)C)C2c2ccc(OC)c(OC)c2)cc1", "note": "(centres undefined)", "Potency": "10 µM (active)"}, {"compound": "CC(=O)N1CCN(c2ccccc2NC(=S)NC(=O)c2cc3ccccc3o2)CC1", "activity, negative = inhibition": "10.6% [at 102 µM]"}, {"compound": "O=C(c1ccccc1)c1ccc(OCC(O)CN2CCCC2)cc1", "note": "(centres undefined)", "activity, negative = inhibition": "-37.2% [at 102 µM]"}, {"compound": "Cc1cc(C(=O)O)ccc1[N+](=O)[O-]", "activity, negative = inhibition": "3.38% [at 0.501 µM]"}, {"compound": "COc1cc(NC(=O)N2CCOCC2)cc(OC)c1", "activity, negative = inhibition": "7.85% [at 102 µM]"}, {"compound": "Cc1ccc2oc3c(c(=O)c2c1)C(c1ccc(O)cc1)N(Cc1ccc2c(c1)OCO2)C3=O", "note": "(centres undefined)", "activity, negative = inhibition": "-10.3%"}, {"compound": "CC(=O)Nc1ccc(C(=O)Nc2nc(-c3cc(C)n(Cc4ccccc4)c3C)cs2)cc1", "activity, negative = inhibition": "0.836%"}, {"compound": "COc1ccc(OCC(=O)OCCN(C)C)cc1", "activity, negative = inhibition": "-13.2%"}, {"compound": "Cc1ccc(C(c2nnnn2C(C)(C)C)N2CCc3ccccc3C2)cc1", "note": "(centres undefined)", "activity, negative = inhibition": "-10.6%"}, {"compound": "CN(C)CCOC(=O)C(c1ccccc1)C1(O)CCCC1", "note": "(centres undefined)", "activity, negative = inhibition": "4.21% [at 2.33 µM]"}, {"compound": "CCOc1ccc(S(=O)(=O)Nc2ccc(C(=O)NCCCN3CCCC3=O)cc2)cc1", "activity, negative = inhibition": "12.9%"}, {"compound": "COc1ccc(OCCn2ccnc2C)cc1", "Potency": "8.91 µM (active)"}, {"compound": "COc1cc(C(=O)OCc2ccc([N+](=O)[O-])cc2)cc(OC)c1OC", "activity, negative = inhibition": "14.7% [at 102 µM]"}, {"compound": "COc1ccccc1NC(=O)c1sc2nc(C)c(C(=O)Nc3ccc(Cl)cc3)c(-c3ccc(Br)cc3)c2c1N", "activity, negative = inhibition": "-42%"}, {"compound": "O=C(c1ccc(Cl)nc1)N1CCN(S(=O)(=O)c2ccc3c(c2)OCCO3)CC1", "activity, negative = inhibition": "-21.6% [at 12.7 µM]"}, {"compound": "CC(=O)Oc1ccc(N(C(C)=O)S(=O)(=O)c2ccc3ccccc3c2)cc1Br", "activity, negative = inhibition": "-1.32% [at 102 µM]"}, {"compound": "C/C(Cc1ccccc1)=N\\NC(=O)CNC(=O)c1cccc(Br)c1", "activity, negative = inhibition": "-2.2%"}, {"compound": "CCC(C(=O)Nc1cccc(Cl)c1C)n1nc(-c2ccc(C)cc2)ccc1=O", "note": "(centres undefined)", "activity, negative = inhibition": "-3.11%"}, {"compound": "CC(C)(C)c1ccc(C(=O)NCC(c2ccc(Cl)cc2)N2CCOCC2)cc1", "note": "(centres undefined)", "activity, negative = inhibition": "-35.7%"}, {"compound": "COCc1ccc(C(=O)N2CCc3c([nH]c4ccccc34)C2c2ccccn2)s1", "note": "(centres undefined)", "Potency": "31.6 µM (active)"}, {"compound": "CCN1CCN(C(=O)N(Cc2ccc(Cl)cc2)S(=O)(=O)c2ccc(C)cc2)CC1", "activity, negative = inhibition": "19.8% [at 2.33 µM]"}, {"compound": "CCN(CC)CCn1c(=S)[nH]c2ncccc2c1=O", "Potency": "15.8 µM (active)"}, {"compound": "Cc1ccc(C)c(N2CCN(CCCNC(=O)Nc3ccc(Cl)cc3)CC2)c1", "activity, negative = inhibition": "-40.9%"}, {"compound": "Cc1ccc(N2C(=O)CC(NCc3ccc4c(c3)OCO4)C2=O)cc1Cl", "note": "(centres undefined)", "Potency": "39.8 µM (active)"}, {"compound": "CCN1C(=O)/C(=C2/Sc3ccccc3N2CCCS(=O)(=O)O)SC1=S", "Potency": "39.8 µM (active)"}, {"compound": "Cc1cccc(C)c1NC(=O)CSc1ccc([N+](=O)[O-])cn1", "activity, negative = inhibition": "-14.7%"}, {"compound": "O=C(OCc1cc(=O)n2ccsc2n1)C1(c2ccc(Cl)cc2)CC1", "activity, negative = inhibition": "2.61% [at 12.7 µM]"}, {"compound": "CCn1c(SCC(=O)Nc2nccs2)nnc1-c1ccncc1", "activity, negative = inhibition": "-2.99% [at 12.7 µM]"}, {"compound": "COc1cccc(Cn2cnc3c([N+](=O)[O-])c(C)c(C)cc32)c1", "activity, negative = inhibition": "-11.2% [at 102 µM]"}, {"compound": "COc1ccc(N2C(=O)CNC2=S)cc1", "activity, negative = inhibition": "-12.5%"}, {"compound": "Cn1c(-c2sc3cc(C(F)(F)F)cnc3c2-c2ccccc2)n[nH]c1=S", "Potency": "2.24 µM (active)"}, {"compound": "COc1ccc(CN2CCN(C(=O)c3cc(C4CC4)nn3-c3ccccc3)CC2)cc1F", "activity, negative = inhibition": "-5.17%"}, {"compound": "CC(C)(C)NC(=O)COc1ccc(CNc2ccc3[nH]c(=O)[nH]c3c2)cc1", "Potency": "31.6 µM (active)"}, {"compound": "COC(=O)C1=C(C)N=C2SC(C)C(=O)N2C1/C=C/c1ccccc1", "note": "(centres undefined)", "activity, negative = inhibition": "-10.8% [at 102 µM]"}, {"compound": "Cc1ccc(NC(=O)COC(=O)CN2CCCCCC2=O)c(C)c1", "activity, negative = inhibition": "-2.73%"}, {"compound": "O=C(NCc1ccncc1)C1CCCN(S(=O)(=O)c2ccc(Br)cc2)C1", "note": "(centres undefined)", "activity, negative = inhibition": "-5.72% [at 102 µM]"}, {"compound": "Cc1cc2ccccc2n1CCNC(=O)c1ccc(F)cc1", "activity, negative = inhibition": "-17.6%"}, {"compound": "Cc1cccc(NC(=O)CN2C(=O)c3ccccc3C2=O)c1C", "activity, negative = inhibition": "9.63% [at 102 µM]"}, {"compound": "O=S(=O)(NCCCN1CCOCC1)c1ccc(F)c(Cl)c1", "activity, negative = inhibition": "27% [at 12.7 µM]"}]}]}
